# From PubChem BioAssay (EPA / NIEHS)
# Active and inactive are the calls of the source. How the source made its calls: active means hit-call score of the fitted dose curve at least 0.9, where 1 is the maximum; inactive means score below 0.9.
# Assays:
# [1] = ATG_GRE_CIS: Attagene CIS-FACTORIAL HepG2 Assay for human Glucocorticoid Response Elements (GRE) (AID 2282947); details: HepG2 GRE cis-reporter, Attagene multiplex mRNA; actives raise or lower the signal
# Summary of the method: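 Fluorescence intensity of reporter-specific cDNA fragments, separated by capillary electrophoresis, provides the signal. Constructs carry cis-regulating promoters in transiently transfected HepG2 liver cells; 24 h incubation; fitting is bidirectional against DMSO.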
# [2] = ATG_ISRE_CIS: Attagene CIS-FACTORIAL HepG2 Assay for human Interferon Regulatory Factor 1 (IRF1) binding to an Interferon-Stimulated Response Element (ISRE) (AID 2282948); details: HepG2 ISRE cis-reporter (Attagene), mRNA transcription readout; actives raise or lower the signal
# Summary of the method: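 Signal reflects induction or loss of ISRE-linked reporter mRNA in transiently transfected HepG2 cells after a 24 h treatment, detected by fluorescent RT-PCR fragments on capillary electrophoresis and normalised to DMSO.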
# [3] = ATG_M_32_CIS: Attagene CIS-FACTORIAL HepG2 Assay for M32 Transcription Factor (Internal Marker) (AID 2282949); details: HepG2 Attagene cis-factorial M32 reporter, mRNA; actives raise or lower the signal;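 further: background control marker of the multiplexed CIS panel rather than a real target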
# Summary of the method: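 HepG2 human liver cells transiently transfected with cis-promoter-driven multiple reporter transcription units, dosed 24 h. Reporter mRNA quantified by RT-PCR, FAM-labelled primer extension, HpaI digest and capillary electrophoresis; bidirectional fit versus DMSO baseline.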
# [4] = ATG_M_06_CIS: Attagene CIS-FACTORIAL HepG2 Assay for M06 Transcription Factor (Internal Marker) (AID 2282950); details: HepG2 Attagene CIS-FACTORIAL M06 internal marker reporter; actives raise or lower the signal
# Summary of the method: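 Terse: HepG2, transient MRTU transfection (FuGene 6), 24 h dosing; total RNA, oligo(dT) RT, PCR, FAM label, HpaI cut, capillary electrophoresis; bidirectional fit vs DMSO baseline; background-control endpoint.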
# [5] = molecular target: Hepatocyte nuclear factor 6 (Homo sapiens) (UniProt Q9UBC0); assay: ATG_HNF6_CIS: Attagene CIS-FACTORIAL HepG2 Assay for human Hepatocyte Nuclear Factor 6 (HNF6) (AID 2282952); details: HepG2 Attagene cis-factorial HNF6 reporter transcription; actives raise or lower the signal
# Summary of the method: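 Readout: fluorescent reporter-transcript fragments resolved by capillary electrophoresis after RT-PCR, reflecting endogenous factor activity in transfected HepG2. Exposure 24 h. Gain or loss of signal fitted bidirectionally against DMSO.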
# [6] = molecular target: Heat shock factor protein 1 (Homo sapiens) (UniProt Q00613); assay: ATG_HSE_CIS: Attagene CIS-FACTORIAL HepG2 Assay for human Heat Shock Transcription Factor 1 (HSE) (AID 2282953); details: HepG2 HSE cis-reporter, Attagene RNA transcription; actives raise or lower the signal
# Summary of the method: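 Read-out: fluorescence of reporter-specific RT-PCR fragments separated by capillary electrophoresis. HepG2 carrying transfected cis-element reporter units; 24 h dosing; activity fitted in both directions relative to DMSO baseline.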
# [7] = ATG_MRE_CIS: Attagene CIS-FACTORIAL HepG2 Assay for human Metal Responsive Element (MRE) (AID 2282954); details: HepG2 MRE cis-reporter transcription, Attagene multiplex; actives raise or lower the signal
# Summary of the method: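 Measured here is mRNA induction from an MRE cis-element reporter in HepG2 after 24 h, quantified by fluorescence of labelled RT-PCR products on capillary electrophoresis; gain- and loss-of-signal fits use DMSO as baseline.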
# [8] = ATG_PBREM_CIS: Attagene CIS-FACTORIAL HepG2 Assay for human Phenobarbital-responsive Enhancer Module (PBREM) (AID 2282955); details: HepG2 PBREM cis-reporter, Attagene multiplexed transcription; actives raise or lower the signal
# Summary of the method: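 Reporter mRNA read by RT-PCR, 6-FAM primer extension, HpaI digestion and capillary electrophoresis. Transfected HepG2 cells, 24 h compound exposure. Gain or loss of signal fitted bidirectionally relative to DMSO baseline.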
# [9] = molecular target: Hypoxia-inducible factor 1-alpha (Homo sapiens) (UniProt Q16665); assay: ATG_HIF1a_CIS: Attagene CIS-FACTORIAL HepG2 Assay for human Hypoxia Inducible Factor 1 (HIF1A) (AID 2282951); details: HepG2 Attagene cis-factorial HIF1a reporter transcription; actives raise or lower the signal
# Summary of the method: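 RT-PCR/capillary electrophoresis fluorescence readout of reporter transcripts from endogenous-TF-driven cis elements in transfected HepG2 cells, 24 h exposure; activity fitted in both directions against DMSO controls.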
# Chain of Hepatocyte nuclear factor 6 (Homo sapiens) (Q9UBC0 whole entry, looked up, the tested form may be a part): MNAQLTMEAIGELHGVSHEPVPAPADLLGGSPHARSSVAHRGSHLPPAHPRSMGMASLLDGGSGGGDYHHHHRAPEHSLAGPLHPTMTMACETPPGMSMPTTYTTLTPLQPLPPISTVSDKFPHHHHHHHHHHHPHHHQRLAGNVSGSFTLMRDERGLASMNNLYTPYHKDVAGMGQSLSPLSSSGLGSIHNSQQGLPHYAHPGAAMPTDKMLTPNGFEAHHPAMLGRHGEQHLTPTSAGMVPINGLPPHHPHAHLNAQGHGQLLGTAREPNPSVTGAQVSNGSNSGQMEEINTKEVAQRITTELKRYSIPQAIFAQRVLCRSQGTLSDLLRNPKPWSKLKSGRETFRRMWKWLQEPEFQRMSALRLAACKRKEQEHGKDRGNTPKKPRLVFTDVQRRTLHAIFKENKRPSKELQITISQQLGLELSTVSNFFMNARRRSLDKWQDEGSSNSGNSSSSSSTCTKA
# Chain of Hypoxia-inducible factor 1-alpha (Homo sapiens) (Q16665 whole entry, looked up): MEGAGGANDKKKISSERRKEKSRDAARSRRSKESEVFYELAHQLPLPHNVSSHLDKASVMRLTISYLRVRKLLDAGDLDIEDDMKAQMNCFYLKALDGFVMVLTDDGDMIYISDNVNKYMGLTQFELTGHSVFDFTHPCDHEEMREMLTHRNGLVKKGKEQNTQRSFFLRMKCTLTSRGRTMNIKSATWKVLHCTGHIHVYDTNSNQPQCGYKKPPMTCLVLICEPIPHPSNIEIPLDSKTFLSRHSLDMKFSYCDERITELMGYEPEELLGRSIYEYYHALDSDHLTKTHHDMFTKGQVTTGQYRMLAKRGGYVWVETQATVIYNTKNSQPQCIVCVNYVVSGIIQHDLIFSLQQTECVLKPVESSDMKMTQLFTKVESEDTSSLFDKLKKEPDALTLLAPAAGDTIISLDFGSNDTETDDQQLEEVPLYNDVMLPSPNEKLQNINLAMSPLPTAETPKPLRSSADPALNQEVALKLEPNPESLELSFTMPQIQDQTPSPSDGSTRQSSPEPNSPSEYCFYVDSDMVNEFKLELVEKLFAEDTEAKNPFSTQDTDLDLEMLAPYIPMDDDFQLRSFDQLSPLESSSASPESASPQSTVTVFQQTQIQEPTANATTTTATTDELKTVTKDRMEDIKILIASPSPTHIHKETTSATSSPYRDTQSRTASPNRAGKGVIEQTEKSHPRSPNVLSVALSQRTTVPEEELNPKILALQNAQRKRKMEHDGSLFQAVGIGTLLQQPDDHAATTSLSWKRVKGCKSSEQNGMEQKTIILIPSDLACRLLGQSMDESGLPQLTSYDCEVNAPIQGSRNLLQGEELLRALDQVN
# Chain of Heat shock factor protein 1 (Homo sapiens) (Q00613 whole entry, looked up, the tested form may be a part): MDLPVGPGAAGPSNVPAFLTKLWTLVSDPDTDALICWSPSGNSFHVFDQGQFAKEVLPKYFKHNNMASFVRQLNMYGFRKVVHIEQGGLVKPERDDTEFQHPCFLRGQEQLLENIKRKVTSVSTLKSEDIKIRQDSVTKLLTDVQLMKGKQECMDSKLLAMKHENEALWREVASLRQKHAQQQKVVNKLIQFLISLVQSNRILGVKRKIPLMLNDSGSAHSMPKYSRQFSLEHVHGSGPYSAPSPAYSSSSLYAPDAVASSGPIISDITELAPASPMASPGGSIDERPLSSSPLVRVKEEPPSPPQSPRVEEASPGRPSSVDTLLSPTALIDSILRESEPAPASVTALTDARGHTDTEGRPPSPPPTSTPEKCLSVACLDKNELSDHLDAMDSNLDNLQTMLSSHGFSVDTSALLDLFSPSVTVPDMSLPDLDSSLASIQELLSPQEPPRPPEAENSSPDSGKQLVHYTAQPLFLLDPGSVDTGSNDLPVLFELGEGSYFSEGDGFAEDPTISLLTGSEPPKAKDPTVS
structure (smiles),measurement,setting,value
O=C(O)CN(CCN(CC(=O)O)CC(=O)O)CCN(CC(=O)O)CC(=O)O,outcome,[1],inactive
same,outcome,[2],inactive
same,outcome,[3],inactive
same,outcome,[4],inactive
same,outcome,[5],inactive
same,outcome,[6],inactive
same,outcome,[7],inactive
same,outcome,[8],inactive
CC(C)C[C@H]1C(=O)N2CCC[C@H]2[C@]2(O)O[C@](NC(=O)[C@@H]3C=C4c5cccc6[nH]c(Br)c(c56)C[C@H]4N(C)C3)(C(C)C)C(=O)N12,outcome,[1],inactive
same,AC50,[2],3.76 µM (active)
same,outcome,[3],inactive
same,outcome,[4],inactive
same,outcome,[5],inactive
same,outcome,[6],inactive
same,AC50,[7],2.16 µM (active)
same,AC50,[8],0.744 µM (active)
CC(C)=CCO,outcome,[2],inactive
same,outcome,[3],inactive
same,outcome,[4],inactive
same,outcome,[9],inactive
same,outcome,[5],inactive
same,outcome,[6],inactive
same,outcome,[7],inactive
O=C1CCCCCCCCCCCCCCO1,outcome,[1],inactive
same,outcome,[2],inactive
same,outcome,[3],inactive
same,outcome,[9],inactive
same,outcome,[5],inactive
same,outcome,[6],inactive
same,outcome,[7],inactive
CN1Cc2c(N)cccc2C(c2ccccc2)C1 (configuration not stated),outcome,[1],inactive
same,outcome,[2],inactive
same,outcome,[3],inactive
same,outcome,[4],inactive
same,outcome,[5],inactive
same,outcome,[6],inactive
same,outcome,[7],inactive
same,outcome,[8],inactive
CNCCCC12CCC(c3ccccc31)c1ccccc12,outcome,[1],inactive
same,AC50,[2],17.9 µM (active)
same,outcome,[3],inactive
same,outcome,[4],inactive
same,outcome,[5],inactive
same,outcome,[6],inactive
same,AC50,[7],16.6 µM (active)
same,outcome,[8],inactive
O=c1cc(-c2ccccc2)oc2cc(O)cc(O)c12,outcome,[1],inactive
same,outcome,[2],inactive
same,outcome,[3],inactive
same,outcome,[4],inactive
same,outcome,[5],inactive
same,outcome,[6],inactive
same,outcome,[7],inactive
same,outcome,[8],inactive
C=C(C)[C@@H]1CCC2=CC(=O)C[C@@H](C)[C@]2(C)C1,outcome,[2],inactive
same,outcome,[3],inactive
same,outcome,[4],inactive
same,outcome,[9],inactive
same,outcome,[5],inactive
same,outcome,[6],inactive
same,outcome,[7],inactive
CC1=CCC(O)(C(C)C)CC1 (configuration not stated),outcome,[1],inactive
same,outcome,[2],inactive
same,outcome,[3],inactive
same,outcome,[4],inactive
same,outcome,[5],inactive
same,outcome,[6],inactive
same,outcome,[7],inactive
same,outcome,[8],inactive
C[C@H]1C[C@@H]2[C@H]([C@@H](O)C[C@@]3(C)[C@H]2CC[C@]3(O)C(=O)CO)[C@@]2(C)C=CC(=O)C=C12,AC50,[1],0.151 µM (active)
same,outcome,[2],inactive
same,AC50,[3],131 µM (active)
same,outcome,[4],inactive
same,outcome,[5],inactive
same,outcome,[7],inactive
c1ccc2[nH]ccc2c1,outcome,[1],inactive
same,outcome,[2],inactive
same,outcome,[3],inactive
same,outcome,[5],inactive
same,outcome,[6],inactive
same,outcome,[7],inactive
NCCCCCCN,outcome,[2],inactive
same,outcome,[3],inactive
same,outcome,[4],inactive
same,outcome,[9],inactive
same,outcome,[5],inactive
same,outcome,[6],inactive
same,outcome,[7],inactive
CC(=O)c1c(C)cc(C(C)(C)C)cc1C,outcome,[2],inactive
same,outcome,[3],inactive
same,outcome,[4],inactive
same,outcome,[9],inactive
same,outcome,[5],inactive
same,outcome,[6],inactive
same,outcome,[7],inactive
CC(C)c1cccc(O)c1,outcome,[1],inactive
same,outcome,[2],inactive
same,outcome,[3],inactive
same,outcome,[9],inactive
same,outcome,[5],inactive
same,outcome,[6],inactive
same,outcome,[7],inactive
same,outcome,[8],inactive
C=COCCOCCOCCOC=C,outcome,[1],inactive
same,outcome,[2],inactive
same,outcome,[3],inactive
same,outcome,[9],inactive
same,outcome,[5],inactive
same,outcome,[6],inactive
same,outcome,[7],inactive
same,outcome,[8],inactive
CC[C@]12CCCN3CCc4c(n(c5ccccc45)[C@@](O)(C(=O)OC)C1)[C@@H]32,outcome,[1],inactive
same,outcome,[2],inactive
same,outcome,[3],inactive
same,outcome,[4],inactive
same,outcome,[5],inactive
same,outcome,[7],inactive
CC(O)C(C)O (configuration not stated),outcome,[1],inactive
same,outcome,[2],inactive
same,outcome,[3],inactive
same,outcome,[4],inactive
same,outcome,[5],inactive
same,outcome,[6],inactive
same,outcome,[7],inactive
same,outcome,[8],inactive
O=C(O)CCCCC1CCSS1 (configuration not stated),outcome,[1],inactive
same,outcome,[2],inactive
same,outcome,[3],inactive
same,outcome,[4],inactive
same,outcome,[5],inactive
same,outcome,[6],inactive
same,outcome,[7],inactive
CCCCCCOC(=O)CCCCC,outcome,[1],inactive
same,outcome,[2],inactive
same,outcome,[3],inactive
same,outcome,[4],inactive
same,outcome,[5],inactive
same,outcome,[6],inactive
same,outcome,[7],inactive
O=C(O)c1cn(C2CC2)c2cc(N3CCNCC3)c(F)cc2c1=O,outcome,[1],inactive
same,outcome,[2],inactive
same,outcome,[3],inactive
same,outcome,[4],inactive
same,outcome,[6],inactive
same,outcome,[7],inactive
O=C1C(c2[nH]c3ccc(S(=O)(=O)O)cc3c2O)=Nc2ccc(S(=O)(=O)O)cc21,outcome,[2],inactive
same,outcome,[3],inactive
same,outcome,[4],inactive
same,outcome,[9],inactive
same,outcome,[5],inactive
same,outcome,[7],inactive
CO[Si](CCCn1c(=O)n(CCC[Si](OC)(OC)OC)c(=O)n(CCC[Si](OC)(OC)OC)c1=O)(OC)OC,outcome,[2],inactive
same,outcome,[3],inactive
same,outcome,[4],inactive
same,outcome,[9],inactive
same,outcome,[5],inactive
same,outcome,[6],inactive
same,outcome,[7],inactive
same,outcome,[8],inactive
O=S(=O)(O)c1cccc2c(S(=O)(=O)O)cccc12,outcome,[2],inactive
same,outcome,[3],inactive
same,outcome,[4],inactive
same,outcome,[9],inactive
same,outcome,[5],inactive
same,outcome,[6],inactive
same,outcome,[7],inactive
same,outcome,[8],inactive
CC1(C)C(=O)N(Br)C(=O)N1Cl,outcome,[2],inactive
same,outcome,[3],inactive
same,outcome,[4],inactive
same,outcome,[9],inactive
same,outcome,[5],inactive
same,outcome,[6],inactive
same,outcome,[7],inactive
same,outcome,[8],inactive
CCCC[n+]1ccccc1,outcome,[2],inactive
same,outcome,[3],inactive
same,outcome,[4],inactive
same,outcome,[9],inactive
same,outcome,[5],inactive
same,outcome,[7],inactive
CC(C)=CCC/C(C)=C/COC=O,outcome,[2],inactive
same,outcome,[3],inactive
same,outcome,[4],inactive
same,outcome,[9],inactive
same,outcome,[5],inactive
same,outcome,[6],inactive
same,outcome,[7],inactive
same,outcome,[8],inactive
Cc1ccc(C=O)s1,outcome,[2],inactive
same,outcome,[3],inactive
same,outcome,[4],inactive
same,outcome,[9],inactive
same,outcome,[5],inactive
same,outcome,[6],inactive
same,outcome,[7],inactive
same,outcome,[8],inactive
CC1(C)[C@H](C(=O)OCc2cccc(Oc3ccccc3)c2)[C@@H]1C=C(Cl)Cl,outcome,[2],inactive
same,outcome,[3],inactive
same,outcome,[4],inactive
same,outcome,[9],inactive
same,outcome,[5],inactive
same,outcome,[6],inactive
same,outcome,[7],inactive
same,outcome,[8],inactive
CCCCCNCCCCC,outcome,[2],inactive
same,outcome,[3],inactive
same,outcome,[4],inactive
same,outcome,[9],inactive
same,outcome,[5],inactive
same,outcome,[6],inactive
same,outcome,[7],inactive
same,outcome,[8],inactive
C=C(C)C(=O)Nc1ccc(Cl)c(Cl)c1,outcome,[2],inactive
same,outcome,[3],inactive
same,outcome,[4],inactive
same,outcome,[9],inactive
same,outcome,[5],inactive
same,outcome,[6],inactive
same,AC50,[7],18.9 µM (active)
same,AC50,[8],27.8 µM (active)
CCCCCCCCCCCCN(CCCCCCCCCCCC)CCCCCCCCCCCC,outcome,[2],inactive
same,outcome,[3],inactive
same,outcome,[4],inactive
same,outcome,[9],inactive
same,outcome,[5],inactive
same,outcome,[6],inactive
same,outcome,[7],inactive
same,outcome,[8],inactive
CC(=O)C(=O)O,outcome,[2],inactive
same,outcome,[3],inactive
same,outcome,[4],inactive
same,AC50,[9],33.9 µM (active)
same,outcome,[5],inactive
same,outcome,[6],inactive
same,outcome,[7],inactive
same,outcome,[8],inactive
